AmpC inh detg = inhibitors of E. coli AmpC beta-lactamase with detergent; P00811; 370,000 compounds, 0.041% hits; AID 485294; AmpC hydrolysis of nitrocefin, absorbance 480 nm, 0.01% Triton; Potency, µM (titrated, usually from 114 µM), for inactives: top-dose activity change, negative = inhibition, most hits filed as inhibitors;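 further: 0% = no-compound wells and -100% = no-enzyme wells; nearly all actives have a fitted effect of over 25% in size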
Target sequence (P00811 whole entry, looked up): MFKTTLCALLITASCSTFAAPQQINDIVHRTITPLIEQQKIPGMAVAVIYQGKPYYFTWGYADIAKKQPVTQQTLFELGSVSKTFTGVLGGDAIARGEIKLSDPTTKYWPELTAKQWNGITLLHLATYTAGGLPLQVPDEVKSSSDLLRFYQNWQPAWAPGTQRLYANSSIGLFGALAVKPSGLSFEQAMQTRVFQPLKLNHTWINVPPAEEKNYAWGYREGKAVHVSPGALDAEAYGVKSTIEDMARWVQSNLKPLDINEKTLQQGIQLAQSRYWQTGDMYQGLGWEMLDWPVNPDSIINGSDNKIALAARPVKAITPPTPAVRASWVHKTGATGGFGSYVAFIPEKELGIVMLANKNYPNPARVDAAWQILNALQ
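20 mM phosphate pH 7.0 + 0.01% (detergent screen) or 0.0001% Triton X-100; 5.3 nM AmpC reagent; cpd preinc 15 min RT; nitrocefin (800 uM stock) to start; A480 q20 s × 4 min; Activity was normalised to no-enzyme and no-compound control wells.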
NS1 function inh = blocks influenza NS1 protein function; 270,000 compounds, 0.4% hits; Potency, µM (highest dose often 46.1 µM), inactives show top-dose activity, positive = more growth; AID 2326; calls by dose curve; further: actives are rising curves; nearly all actives have a fitted effect of over 50% in size
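S. cerevisiae expressing influenza A NS1, grown in glucose, washed, then diluted 1:100 into pH 6.0 -URA galactose medium with 23 nl compound. Growth recovery read as OD600; NS1-free strain serves as control.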
AmpC inh no detg = AmpC beta-lactamase inhibition without detergent. P00811. AmpC nitrocefin hydrolysis, absorbance 480 nm, 0.0001% Triton. Potency, µM (top dose mostly 57.1 µM), for inactives: at the top dose activity change, negative = inhibition, actives largely listed as inhibitors. 330,000 compounds, 0.52% hits;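 further: plate controls were no compound for no effect and no enzyme for full effect; nearly all actives have a fitted effect of over 20% in size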
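AmpC (5.3 nM in the dispensed reagent) in 20 mM phosphate pH 7.0 with 0.01% (detergent screen) or 0.0001% Triton X-100 was preincubated with compounds for 15 min at room temperature. Nitrocefin was then added from an 800 uM solution, and hydrolysis was followed at 480 nm.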
SARS PLP yeast = SARS-CoV PLP inhibition in yeast; S. cerevisiae expressing SARS-CoV PLpro, growth rescue; Potency, µM (series often up to 32.9 µM), without a hit: at the top dose activity, positive = growth rescue, hits mostly activators; 330,000 compounds, 0.19% hits; AID 485353; calls by dose curve; further: 0% is about no effect; nearly all actives have a fitted effect of over 55% in size
AMA1 RON2 block = disrupts binding of P. falciparum AMA1 to RON2 | Potency, µM (top dose mostly 58.2 µM), inactives show at the highest dose activity change, negative = inhibition, actives largely listed as inhibitors | AID 720542 | 360,000 compounds, 0.2% hits | AlphaScreen AMA1-biotinylated RON2 peptide binding;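 further: 0% = vehicle wells and -100% = peptide control; nearly all actives have a fitted effect of over 45% in size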
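AMA1 (3D7) with his tag at 25 nM final met compounds first, then biotinylated RON2 peptide at 25 nM; detection used donor plus acceptor beads, 10 µg/mL apiece, read by AlphaScreen after 30 min at room temperature.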
* hit, by the source's call; ? = inconclusive; · = not tested or not shown; [ ] = another dose, or the depositor's remark. An excerpt weighted towards active compounds, which were near 0.99% of everything screened. Unless noted, the call rests on the fitted dose curve; in most records, active means well fitted curve in the direction sought with a large enough effect; inconclusive means small, poorly fitted or top-dose-only effect, or another doubt; inactive means no such curve, though single readings can be large; an effect the other way counts as inactive or inconclusive. Potency means the concentration at half of the fitted maximal effect.

SMILES	AmpC inh detg	NS1 function inh	AmpC inh no detg	SARS PLP yeast	AMA1 RON2 block
CC1=C(C(=O)O)N2C(=O)C(NC(=O)c3nn(C)cc3Cl)C2SC1 (stereo not given)	?	9.2%	-12.3%	-2.1%	41.3%
COc1ccc(C)cc1NC(=O)NNC(=O)c1cc2ccccc2cc1O	-0.3%	9.7%	6.31µM*	4.7%	129.4%
Cc1ccc(N2CCN(C(=O)CCS(=O)(=O)c3cc4c(cc3Cl)NC(=O)CO4)CC2)c(C)c1	8.1%	·	·	·	·
Cc1ccc(N2C(=O)CC(Nc3ccc(Cl)c(S(=O)(=O)N(C)C)c3)C2=O)c(C)c1 (stereo not given)	-0.8%	-8.0%	28.2µM*	-5.7%	-1.6%
COc1ccc(-c2nc3c(C#N)c[nH]n3c2NC2CCCC2)cc1	-6.7%	·	·	·	·
Fc1ccc(CSc2nncn2NCc2ccccc2)cc1	-3.4%	-14.4%	-3.8%	9.3%	13.2%
CN(C)c1ccc(N=Cc2cccn2C)cc1	-2.9%	-10.2%	2.3%	-7.6%	22.4µM*
COc1ccc(OCC(=O)NNc2nc3ccccc3s2)cc1	-5.8%	-2.4%	10µM*	0.4%	34.9%
COc1ccc(OC)c(C(c2nnnn2CC2CCCO2)N2CCN(C3CCCC3)CC2)c1 (stereo not given)	-6.6%	-2.8%	12.7%	3.98µM*	6.6%
O=C(NC1CCCCC1)C(=O)c1c(-c2ccccc2)[nH]c2ccccc12	-10.3%	27.1%	12.6µM*	19.0%	-4.7%
CCc1ccc(/C=C2\Oc3ccc(C(=O)OC)cc3C2=O)cc1	-8.5%	8.0%	-28.0%	2.4%	-10.9%
COC(=O)c1ccc(=O)c2nc3/c(=C/O)c(O)cc(=O)c3[nH]c12	?	0.9%	-37.9%	3.16µM*	1.26µM*
CC(=O)N1CCN(C2c3cccc4cccc(c34)C2NS(=O)(=O)c2ccccc2)CC1 (stereo not given)	-4.8%	-27.7%	150.4%	-3.0%	-0.4%
COc1cccc(/C=N/NC(=O)c2ccccc2)c1OS(=O)(=O)c1ccccc1	-6.7%	7.2%	31.6µM*	1.7%	-17.3%
Cc1ccc(-c2cc(C(=O)N3CCN(S(=O)(=O)c4ccc(Br)s4)CC3)[nH]n2)c(C)c1	2.7%	·	·	·	·
O=C(CCN1C(=O)/C(=C/c2cccs2)SC1=S)Nc1ccc(C(=O)O)c(O)c1	-3.9%	22.2%	1.26µM*	?	?
O=C(CSc1nc2nn(-c3ccccc3)c(=O)c-2c2n1CCCCC2)Nc1ccc(F)c(F)c1	·	·	10µM*	-3.8%	-8.9%
CC(C)NC(=O)c1cccc(NC(=O)CC2SC(N3CCCCC3)=NC2=O)c1 (stereo not given)	?	·	-13.6%	-0.1%	9.8%
O=C(CCc1ccccc1)c1c(O)cc(O)cc1O	3.9%	1.5%	17.8µM*	-0.6%	-1.2%
CC(=O)N(C(C)=O)n1c(C)nc2sc3c(c2c1=O)CCCC3	5.9%	7.5%	2.9%	-1.3%	-8.5%
Clc1ccccc1CN1CCN(/N=C/c2ccncc2)CC1	-1.5%	15.0%	121.2%	-1.6%	-14.4%
Cc1cc(C)cc(NC(=S)NCc2ccc3[nH]c4c(c3c2)CCCC4)c1	-6.9%	24.3%	31.6µM*	-4.1%	25.5%
O=C(O[C@@H]1OC2COC(=O)c3cc(O)c(O)c(O)c3-c3c(cc(O)c(O)c3O)C(=O)O[C@@H]([C@H]1O)[C@@H]2O)c1cc(O)c(O)c(O)c1	-2.7%	15.8%	-11.4%	12.6µM*	2.51µM*
Cc1c(NC(=O)C2CCN(S(=O)(=O)c3ccc(Cl)cc3)CC2)c(=O)n(-c2ccccc2)n1C	0.1%	-3.9%	-7.6%	-0.4%	4.0%
Cc1cccc(Cn2c(N(C)CCO)nc3c2c(=O)[nH]c(=O)n3C)c1	?	-5.5%	11.2µM*	0.7%	17.9%
O=C1c2cccc3cccc(c23)C(=O)N1OS(=O)(=O)c1ccccc1	-3.4%	3.0%	?	-2.4%	2.0%
COc1cccc(NC(=O)c2csc3c2CCCCC3)c1	14.3%	·	·	·	·
CC1=C(C(=O)O)N2C(=O)C(NC(=O)c3ccccc3Cl)C2SC1 (stereo not given)	70.8µM*	1.3%	-31.0%	1.8%	8.7%
Cc1ccc(C)n1-c1ccc(N2CCOCC2)cc1	-7.4%	?	65.0%	0.2%	-25.1%

High-throughput results from PubChem.
